Unmarked numbers belong to inactive results. Records with an inconclusive call do not appear. Where a call stands in place of a potency, no number is given. Activity calls are given as the source filed them. Calls follow the shape of the full dose curve.

Chain of Acetylcholinesterase (Homo sapiens) (P22303 whole entry, looked up): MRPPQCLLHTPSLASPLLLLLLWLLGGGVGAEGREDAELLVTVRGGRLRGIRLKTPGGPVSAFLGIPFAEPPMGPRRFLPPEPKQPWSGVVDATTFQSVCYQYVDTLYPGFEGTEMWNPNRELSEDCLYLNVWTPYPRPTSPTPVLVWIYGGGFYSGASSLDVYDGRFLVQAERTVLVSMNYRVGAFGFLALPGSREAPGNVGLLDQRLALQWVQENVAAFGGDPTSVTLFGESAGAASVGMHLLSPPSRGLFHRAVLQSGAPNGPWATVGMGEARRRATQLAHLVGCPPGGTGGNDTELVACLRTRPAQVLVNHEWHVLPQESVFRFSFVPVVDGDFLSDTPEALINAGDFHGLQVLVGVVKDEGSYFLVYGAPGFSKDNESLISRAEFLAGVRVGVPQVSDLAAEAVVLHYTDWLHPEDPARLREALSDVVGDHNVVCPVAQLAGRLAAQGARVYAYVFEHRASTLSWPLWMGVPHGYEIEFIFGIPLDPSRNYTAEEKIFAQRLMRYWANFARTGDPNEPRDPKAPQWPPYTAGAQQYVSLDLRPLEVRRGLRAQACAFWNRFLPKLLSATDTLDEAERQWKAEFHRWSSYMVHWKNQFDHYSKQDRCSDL

One test has as its target Acetylcholinesterase (Homo sapiens) (UniProt P22303). As to the kind of experiment: Acetylcholinesterase (AChE) small molecule antagonists: fluorescence cell-based qHTS assay (AID 1347398). Also: nearly all actives have a fitted effect of over 50% in size. Particulars: SH-SY5Y cells; Potency: AChE activity; outcome: AChE activity; series mostly up to 115 µM. In outline: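 Thiocholine generated from acetylthiocholine by SH-SY5Y cell AChE is detected with Thiolite Green (Ex/Em 490/520 nm) after 40 min at room temperature, following 30 min compound pretreatment at 37 C.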
(qHTS replaces the single test concentration by a dilution series.)
For `Cc1ccc(C(=O)O)o1`, the Potency entry is “inactive”.

Turning to `Oc1ccc(N=Nc2ccccc2)cc1`, the Potency result was “inactive”.

Turning to `O=[N+]([O-])c1ccc2ncccc2c1`, the Potency result was “inactive”.

Take `CCCC(C)=O`: the Potency result is “inactive”.

As for `CCCC(C)CCC(C)=O` (stereo not given), the Potency entry was “inactive”.

In the case of `C=CC(=C)CCC=C(C)C`, the Potency result was “inactive”.

For `CN(C)c1ccc(N=NS(=O)(=O)O)cc1`, the Potency result was “inactive”.

With `BrCCOc1ccccc1`, the Potency entry was “inactive”.

On to `NNc1nnc(NN)c2ccccc12`, for which the Potency entry is “inactive”.

Consider `O=C(CCN1CCN(CCO)CC1)N1c2ccccc2Sc2ccc(C(F)(F)F)cc21`, for which the Potency result was “inactive”.

In the case of `O=C(O)c1ccc(O)cc1`, the Potency entry was “inactive”.

As to `CC(=O)CC/C=C(\C)CC/C=C(\C)CC/C=C(\C)CCC=C(C)C`, the Potency result was “inactive”.

Consider `CC(C)CC(C)CC(O)CC(C)C` (stereo not given), for which the Potency entry is “inactive”.

For the compound `O=Cc1ccc(O)c(O)c1O`, the Potency entry was “inactive”.

For `CCC(C)(C)c1cc(O)c(C(C)(C)CC)cc1O`, the Potency result is “inactive”.

As to `O=C(O)c1cc(O)c2c(c1)C(=O)c1cccc(O)c1C2=O`, the Potency entry is “inactive”.

For `CCCCCCC=O`, the Potency result is “inactive”.

Turning to `Cn1ccc2cc3c(cc21)CCN3C(=O)Nc1cccnc1`, the activity change, negative = inhibition was -28.9% [at 23.8 µM].

On to `C/C(=N\O)c1ccc(OCC(=O)N2CCCCC2)cc1`, for which the Potency result is “inactive”.

Turning to `CCCCCC[C@@H](O)C/C=C\CCCCCCCC(=O)OC`, the Potency entry was “inactive”.

`CCC(C)(C)OC`: the Potency result was “inactive”.

As to `CCO[Si](CCCS)(OCC)OCC`, the Potency entry was “inactive”.

Take `CC(C)=CCC[C@@](C)(O)[C@H]1CC=C(C)CC1`: the Potency result was “inactive”.

As to `O=c1n(CC2CO2)c(=O)n(CC2CO2)c(=O)n1CC1CO1` (stereo not given), the Potency result was “inactive”.

Regarding `Cc1nc2c([nH]1)c(=O)n(C)c(=O)n2Cc1ccco1`, the Potency entry is “inactive”.

Turning to `CCCCCCCCCCCC(=O)N(CC)CC`, the Potency entry was “inactive”.

Regarding `CCCCCC(C)=O`, the Potency result is “inactive”.

For the compound `CC(=O)N1C[C@H](O)C[C@H]1C(=O)O`, the Potency entry was “inactive”.

As for `O=C(O)c1cc(O)c(O)c(O)c1`, the Potency entry was “inactive”.

Regarding `Cc1ccc(S(=O)(=O)NCl)cc1`, the Potency result was “inactive”.

On to `O=C1C(CCS(=O)c2ccccc2)C(=O)N(c2ccccc2)N1c1ccccc1` (stereo not given), for which the Potency result is “inactive”.

`CCCCCCCCOC(C)=O`: the Potency entry is “inactive”.

On to `CC(=O)O[C@@]12CO[C@@H]1C[C@H](O)[C@@]1(C)C(=O)[C@H](O)C3=C(C)[C@@H](OC(=O)[C@H](O)[C@@H](NC(=O)OC(C)(C)C)c4ccccc4)C[C@@](O)([C@@H](OC(=O)c4ccccc4)[C@H]21)C3(C)C`, for which the Potency entry was “inactive”.

With `CC/C=C/CCO`, the Potency entry was “inactive”.

On to `CC(C)(C)NCC(O)c1cc(O)cc(O)c1` (stereo not given), for which the Potency result is “inactive”.

In the case of `C=C(C)C(=O)OCCOC(=O)CC(C)=O`, the Potency result is “inactive”.

For `Cc1cccc(C)c1O`, the Potency entry is “inactive”.

Turning to `Oc1cccc2cc3cccc(O)c3c(O)c12`, the Potency result was “inactive”.

As for `CC(=O)OC1CCCCC1`, the Potency entry was “inactive”.

For `N#C[C@@H]1CC(F)(F)CN1C(=O)CNC1CC2CCC(C1)N2c1ncccn1` (stereo not given in full), the Potency result was “inactive”.

Another test has the same target. The experiment in a line: Acetylcholinesterase (AChE) small molecule antagonists: enzyme-based qHTS assay with human liver microsomes (AID 1347399). Also: nearly all actives have a fitted effect of over 60% in size. Conditions: Potency: qHTS inhibition; outcome: qHTS inhibition; series mostly up to 115 µM. The gist of the method:
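Recombinant human AChE (50 mU/mL in the enzyme mix) and human liver microsomes (0.25 mg/mL final) were preincubated with compound and NADPH (0.25 mg/mL final) for 30 min at 37 C. Acetylthiocholine/DTNB was then added; thiocholine was read colorimetrically after 10 min at room temperature.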
For the compound `Cc1ccc(C(=O)O)o1`, the Potency result was “inactive”.

Take `Oc1ccc(N=Nc2ccccc2)cc1`: the Potency entry is “inactive”.

For the compound `O=[N+]([O-])c1ccc2ncccc2c1`, the Potency entry was “inactive”.

`CCCC(C)=O`: the Potency result is “inactive”.

For the compound `CCCC(C)CCC(C)=O` (stereo not given), the Potency entry was “inactive”.

Consider `C=CC(=C)CCC=C(C)C`, for which the Potency result was “inactive”.

Consider `CN(C)c1ccc(N=NS(=O)(=O)O)cc1`, for which the Potency entry is “inactive”.

For `BrCCOc1ccccc1`, the Potency entry was “inactive”.

`NNc1nnc(NN)c2ccccc12`: the Potency entry was “inactive”.

Turning to `O=C(CCN1CCN(CCO)CC1)N1c2ccccc2Sc2ccc(C(F)(F)F)cc21`, the Potency result is “inactive”.

`O=C(O)c1ccc(O)cc1`: the Potency result was “inactive”.

Take `CC(=O)CC/C=C(\C)CC/C=C(\C)CC/C=C(\C)CCC=C(C)C`: the Potency entry is “inactive”.

For `CC(C)CC(C)CC(O)CC(C)C` (stereo not given), the Potency result was “inactive”.

As to `O=Cc1ccc(O)c(O)c1O`, the Potency entry is “inactive”.

`CCC(C)(C)c1cc(O)c(C(C)(C)CC)cc1O`: the Potency entry was “inactive”.

With `O=C(O)c1cc(O)c2c(c1)C(=O)c1cccc(O)c1C2=O`, the Potency result is “inactive”.

Take `CCCCCCC=O`: the Potency entry is “inactive”.

`Cn1ccc2cc3c(cc21)CCN3C(=O)Nc1cccnc1`: the activity change, negative = inhibition was 2.86% [at 23.6 µM].

For `C/C(=N\O)c1ccc(OCC(=O)N2CCCCC2)cc1`, the Potency result is “inactive”.

Regarding `CCCCCC[C@@H](O)C/C=C\CCCCCCCC(=O)OC`, the Potency result was “inactive”.

Regarding `CCC(C)(C)OC`, the Potency result was “inactive”.

On to `CCO[Si](CCCS)(OCC)OCC`, for which the Potency result is “inactive”.

For `CC(C)=CCC[C@@](C)(O)[C@H]1CC=C(C)CC1`, the Potency result was “inactive”.

For the compound `O=c1n(CC2CO2)c(=O)n(CC2CO2)c(=O)n1CC1CO1` (stereo not given), the Potency result is “inactive”.

In the case of `Cc1nc2c([nH]1)c(=O)n(C)c(=O)n2Cc1ccco1`, the Potency entry was “inactive”.

`CCCCCCCCCCCC(=O)N(CC)CC`: the Potency result was “inactive”.

With `CCCCCC(C)=O`, the Potency entry was “inactive”.

For the compound `CC(=O)N1C[C@H](O)C[C@H]1C(=O)O`, the Potency result is “inactive”.

For the compound `O=C(O)c1cc(O)c(O)c(O)c1`, the Potency result was “inactive”.

Regarding `Cc1ccc(S(=O)(=O)NCl)cc1`, the Potency result is “inactive”.

On to `O=C1C(CCS(=O)c2ccccc2)C(=O)N(c2ccccc2)N1c1ccccc1` (stereo not given), for which the Potency result was “inactive”.

On to `CCCCCCCCOC(C)=O`, for which the Potency entry was “inactive”.

On to `CC(=O)O[C@@]12CO[C@@H]1C[C@H](O)[C@@]1(C)C(=O)[C@H](O)C3=C(C)[C@@H](OC(=O)[C@H](O)[C@@H](NC(=O)OC(C)(C)C)c4ccccc4)C[C@@](O)([C@@H](OC(=O)c4ccccc4)[C@H]21)C3(C)C`, for which the Potency entry was “inactive”.

`CC/C=C/CCO`: the Potency result was “inactive”.

As to `CC(C)(C)NCC(O)c1cc(O)cc(O)c1` (stereo not given), the Potency entry was “inactive”.

On to `C=C(C)C(=O)OCCOC(=O)CC(C)=O`, for which the Potency entry was “inactive”.

Turning to `Cc1cccc(C)c1O`, the Potency result was “inactive”.

As for `Oc1cccc2cc3cccc(O)c3c(O)c12`, the Potency result is “inactive”.

As to `CC(=O)OC1CCCCC1`, the Potency result is “inactive”.

Turning to `N#C[C@@H]1CC(F)(F)CN1C(=O)CNC1CC2CCC(C1)N2c1ncccn1` (stereo not given in full), the Potency result is “inactive”.

(Values after PubChem BioAssay (Tox21).)
